Where a name gives a salt, the structure may show the parent alone.
Tested on: primary human hepatic stellate cells (donor 1)
Experiment: PSMB2 reference mRNA level vs DMSO (fold); higher = more PSMB2 expression
Settings: 48 h
Protocol: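 Secondary qRT-PCR screen in primary human HSCs (donor 1), 384-well plates, with compounds dispensed in quadruplicate and incubated for 48 h. Cells-to-CT lysates were used for multiplexed TaqMan qPCR of ACTA2 or COL1A1 with PSMB2 as reference. Fold changes versus DMSO come from a linear model (Ct_gene ~ Ct_PSMB2 + plate + chemical). A hit is defined as COL1A1 and ACTA2 FC <0.5 (FDR <0.05) with PSMB2 between 0.2 and 2.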

Compound | PSMB2 reference mRNA level
COc1ccc(NS(=O)(=O)c2sc3ccc(Cl)cc3c2C)cc1N1CCNCC1 (33.3333 µM) | 0.507
CNCCCC12CCC(c3ccccc31)c1ccccc12 [Maprotiline hydrochloride] (33.3333 µM) | 1.89
CSc1ccc2c(c1)C(N1CCN(C)CC1)Cc1ccccc1S2 (stereo not given) [Methiothepin maleate] (33.3333 µM) | 0.000808
CCCSc1ccc2[nH]c(NC(=O)OC)nc2c1 [Albendazole] (33.3333 µM) | 1.65
c1cc(OCCN2CCCCC2)cc(-c2n[nH]c3ccc(-c4nnc[nH]4)cc23)c1 (33.3333 µM) | 0.677
Cc1[nH]c(/C=C2\C(=O)Nc3ccc(S(=O)(=O)N(C)c4cccc(Cl)c4)cc32)c(C)c1C(=O)N1CCN(C)CC1 (33.3333 µM) | 0.98
COc1cc2nc(N3CCCN(C)CC3)nc(NC3CCN(Cc4ccccc4)CC3)c2cc1OC (3.33333 µM) | 0.211
CN(C)CCC(c1ccc(Br)cc1)c1ccccn1 (stereo not given) [Brompheniramine maleate] (33.3333 µM) | 1.3
CN1CCN(C2=Cc3ccccc3Oc3ccc(Cl)cc32)CC1 (33.3333 µM) | 0.977
CCOC(=O)C1=C(COCCN)NC(C)=C(C(=O)OC)C1c1ccccc1Cl (stereo not given) (33.3333 µM) | 1.28
